Test results from PubChem BioAssay AID720513 (Broad Institute, 2013).
In all, about 2,100 compounds went through this assay and about 480 (23%) were called active. Inconclusive results (about 5%) are left out. These entries were drawn from the full list. Potency and affinity values are given separately. Unmarked numbers belong to inactive results.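 Rule for the calls: active = fitted curve reaches 40% activation at or below the top valid concentration, in every replicate test; inconclusive = replicate tests disagree on the call; inactive = the rest, including activity in the opposite direction.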

Assay: activators raising PGC1a acetylation in cells, dose response, cell-based, cherry-picked samples, set 6 (AID 720513);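 note: cells made to overexpress flag tagged PGC1a plus GCN5 acetyltransferase by viral infection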
Conditions: U2OS PGC1a acetylation AlphaLISA, overnight, 0 = neutral, -100 = inhibitor control; series mostly up to 19.5 µM; activation (acetylation increase): at the top concentration

Compound | activation (acetylation increase) | outcome
C[C@H](CO)N1C[C@H](C)[C@@H](CN(C)Cc2ccc(C(F)(F)F)cc2)OCc2cnnn2CCCC1=O | -39.1% | 
COc1ccc(C(NC(=O)c2c(F)c(F)c(F)c(F)c2F)c2ccccc2)cc1 (stereo not given) | -107% | 
CO[C@@H]1CN(C)C(=O)c2ccc(NS(C)(=O)=O)cc2OC[C@@H](C)N(Cc2nccs2)C[C@@H]1C | 9.44% | 
O=C(C[C@@H]1C[C@@H]2c3cc(NC(=O)C4CCC4)ccc3O[C@@H]2[C@@H](CO)O1)NCc1ccc(-c2ccccc2)cc1 | 16.7% [at 21 µM] | 
CC1=C(Cl)C2=NS(=O)(=O)CCN2C=C1Cl | -15.2% | 
O=C(c1ccc(Cl)cc1)C(Cn1cncn1)C(Sc1ccccc1)c1ccccc1 (stereo not given) | -26% [at 10 µM] | 
CCCNC(=O)N(C)C[C@H]1Oc2cc(C#CCC(C)C)ccc2S(=O)(=O)N([C@@H](C)CO)C[C@H]1C | -22.8% | 
COc1cc(CCC(=O)Nc2cc(C)cc(C)c2)cc(OC)c1OC | 27.5% | 
Cc1ccc(S(=O)(=O)N(CC2CO2)c2ccccc2[N+](=O)[O-])cc1 (stereo not given) | 7.63% | 
O=S(=O)(O)c1nc2ccccc2n1Cc1ccc(Cl)cc1 | 16% [at 10 µM] | 
CC(C)c1ccccc1NC(=O)Cn1c(-c2ccccc2Cl)nc2ccccc21 | 7.14% | 
O=S(=O)(c1ccc(N2CCC(c3ccc(Cl)cc3)=N2)cc1)N(CCO)CCO | -6.7% | 
COc1cccc(N2C(=NC(=O)c3ccccc3)SC3CS(=O)(=O)CC32)c1 (stereo not given) | -1.74% | 
CCOC(=O)c1ccc2[nH]c(C)c(CN3CCN(C)CC3)c(=O)c2c1 | 20.5% | 
CC(Sc1nnc(N)s1)C(=O)Nc1ccc2c(c1)OCO2 (stereo not given) | -0.09% | 
CCCN(C)C[C@H]1Oc2cc(C#Cc3ccc(OC)cc3)ccc2S(=O)(=O)N([C@@H](C)CO)C[C@H]1C | -59.5% | 
C[C@H](CO)N1C[C@H](C)[C@H](CN(C)C(=O)C2CCCCC2)Oc2cc(-c3ccccc3)ccc2S1(=O)=O | -2.64% | 
Cc1cc(N)c2cc(NC(=O)/C=C/c3ccccc3Cl)ccc2n1 | -96.7% | 
COc1ccc(-c2cn[nH]c2-c2ccc(O)cc2O)cc1 | -6.54% | 
O=C(CCCc1cccs1)NCCc1c[nH]c2ccccc12 | 13.6% | 
O=C(CN1C(=O)C2C3CC(C(Br)C3Br)C2C1=O)OCC(=O)c1cccc([N+](=O)[O-])c1 (stereo not given) | 20.3% | 
CC1=C(C(=O)OC(C)(C)C)C(c2ccc3ccccc3c2)NC(=O)N1C (stereo not given) | 28.9% | 
O=C(O)Cn1cc(C(=O)C(F)(F)F)c2ccccc21 | -17.3% | 

Compound | activation (acetylation increase) | outcome
O=C(Cn1cc(C(=O)c2cccs2)c2ccccc21)NCC1CCCO1 (stereo not given) | 20.3% | 
Cc1ccc(C(=O)Nc2nc(=O)n(C(=O)CC(C)C)s2)cc1 | -21.6% | 
CN(C)c1ccc(/C=N/N(CCC#N)C2=NS(=O)(=O)c3ccccc32)cc1 | 30.6% | 
O=C(COc1ccccc1Cl)Nc1ccc(Cl)cn1 | -9.22% | 
COc1ccccc1C(=O)N1C(CC(=O)Nc2cc(Cl)ccc2C)C(=O)NC2CCCCC21 (stereo not given) | 35.7% | 
Cc1ccc(Sc2ncnc3onc(C)c23)c(C)c1 | 23.8% | 
Cc1ccccc1CS(=O)(=O)c1nnc([C@H](CC(C)C)NC(=O)OC(C)(C)C)o1 | -78.1% | 
COc1ccc(S(=O)(=O)N2CCC(C(=O)N3CCC(C(N)=O)CC3)CC2)cc1Cl | 19.4% | 
Cc1ccc(CN2CC(C(=O)N3CCN(S(=O)(=O)c4cccc(F)c4)CC3)CC2=O)cc1 (stereo not given) | -5.88% | 
CC(C)CC#Cc1ccc2c(c1)O[C@H](CN(C)C(=O)Cc1ccccc1)[C@H](C)CN([C@H](C)CO)S2(=O)=O | 20.7% | 
COCCn1c(C)c(C)c2c(NCCc3ccccc3)ncnc21 | 11.3% | 
O=CNCCc1nc2ccccc2n1CCc1ccccc1 | 15.8% | 
CN1CCN(C2=C(Cl)C(=O)N(CCc3ccccc3)C2=O)CC1 | -19.5% | 
Cc1ccc(-c2ccc(C3[C@@H]4CN(C(=O)Nc5ccc(C(F)(F)F)cc5)C[C@H]3N4)cc2)cc1 (stereo not given in full) |  | inactive
COCCNC(=O)CSc1nc2c(n1-c1ccccc1)CCCC2 | 0.562% | 
C[C@@H]1CN([C@H](C)CO)C(=O)c2cccc(NC(=O)C3CCCCC3)c2O[C@@H]1CN(C)CC1CCCCC1 | 15.4% | 
CCOC(=O)c1ccc(-c2c(-c3cc(OC)c(OC)c(OC)c3)noc2C)cc1F | 1.34% | 
O=C(C[C@@H]1C=C[C@@H](NC(=O)Nc2ccc(F)cc2)[C@@H](CO)O1)NCCN1CCCC1 | 24% | 
CC(C)c1nc2sc3c(NCc4ccco4)ncnc3c2c2c1COC(C)(C)C2 | 31.6% | 
Cc1cccc(-c2ccc(C3[C@@H]4CN(C(=O)Nc5ccc(C(F)(F)F)cc5)C[C@H]3N4)cc2)c1 (stereo not given in full) | -88.7% [at 21 µM] | 
COc1cccc(-n2c(Cc3cc(=O)[nH]c(=O)[nH]3)nnc2SCc2cccc(C(F)(F)F)c2)c1 | 7.56% | 
O=C(Nc1ccc(F)cc1)c1sc2cc(C(F)(F)F)cnc2c1-c1cccs1 | 27.7% | 
